In assay [1] the target is guinea pig Serotonin, 5-Hydroxytryptamine Receptor 4 (5HT4), HTR4 (gene 100135548) (UniProt O70528). Briefly: NVS_GPCR_g5HT4: NovaScreen (NVS) G Protein-Coupled Receptor Assay for guinea pig Serotonin, 5-Hydroxytryptamine Receptor 4 (5HT4) (AID 2283294). The essentials: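 Guinea pig striatal membranes; radioligand competitive displacement, filtration and scintillation counting after 1 h. Primary screen in duplicate at 25 uM; actives then tested in concentration series; loss of binding signal fitted relative to DMSO.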
guinea pig Serotonin, 5-Hydroxytryptamine Receptor 4 (5HT4), HTR4 (gene 100135548), sequence (O70528 whole entry, looked up): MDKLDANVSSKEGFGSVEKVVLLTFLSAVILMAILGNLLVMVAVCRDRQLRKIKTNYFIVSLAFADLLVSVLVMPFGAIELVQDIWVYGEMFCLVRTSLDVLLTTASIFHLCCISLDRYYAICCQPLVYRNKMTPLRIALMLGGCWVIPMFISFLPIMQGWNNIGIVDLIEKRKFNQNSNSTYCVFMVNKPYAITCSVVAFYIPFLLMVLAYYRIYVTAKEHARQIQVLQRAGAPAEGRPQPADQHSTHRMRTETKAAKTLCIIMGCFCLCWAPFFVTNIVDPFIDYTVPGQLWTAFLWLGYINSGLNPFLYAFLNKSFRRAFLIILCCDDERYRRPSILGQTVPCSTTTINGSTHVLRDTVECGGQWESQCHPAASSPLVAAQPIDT

For assay [2], the target named is guinea pig Bradykinin Receptor B2 (BK2), BDKRB2 (gene 100135486) (UniProt O70526). Briefly: NVS_GPCR_gBK2: NovaScreen (NVS) G Protein-Coupled Receptor Assay for guinea pig Bradykinin Receptor B2 (BK2) (AID 2283292). An outline of the steps: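 Radioligand displacement on guinea pig ileum membranes for 1 h, read by filter-based scintillation counting; loss of signal relative to DMSO. Compounds were screened in duplicate at 25 uM, and those passing the threshold were retested in concentration-response up to 50 uM.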
guinea pig Bradykinin Receptor B2 (BK2), BDKRB2 (gene 100135486), sequence (O70526 whole entry, looked up): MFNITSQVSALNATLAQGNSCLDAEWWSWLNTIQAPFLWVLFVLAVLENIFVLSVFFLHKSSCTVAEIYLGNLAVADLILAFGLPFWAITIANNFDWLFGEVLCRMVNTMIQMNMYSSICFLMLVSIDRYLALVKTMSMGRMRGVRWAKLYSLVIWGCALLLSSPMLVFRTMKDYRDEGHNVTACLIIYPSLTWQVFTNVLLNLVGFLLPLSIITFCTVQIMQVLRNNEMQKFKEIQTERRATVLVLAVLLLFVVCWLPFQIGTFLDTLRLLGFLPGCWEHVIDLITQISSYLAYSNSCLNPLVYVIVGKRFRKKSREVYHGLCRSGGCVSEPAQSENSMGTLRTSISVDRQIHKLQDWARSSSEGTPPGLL

Assay [3] has as its target human Thromboxane A2 Receptor (TXA2), TBXA2R (gene 6915) (UniProt P21731). Nature of the assay: NVS_GPCR_hTXA2: NovaScreen (NVS) G Protein-Coupled Receptor Assay for human Thromboxane A2 Receptor (TXA2) (AID 2283282).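 Also: actives reduce bound radioligand signal relative to DMSO baseline.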 An outline of the steps: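 Biochem binding, human platelets, cell-free; competitive radioligand displacement; 1 h; filter radiodetection. 25 uM duplicate primary, conc. series secondary; DMSO neg. ctrl.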

The target of assay [4] is human Opioid Receptor Mu (Opiate Mu), OPRM1 (gene 4988) (UniProt P35372). Briefly: NVS_GPCR_hOpiate_mu: NovaScreen (NVS) G Protein-Coupled Receptor Assay for human Opioid Receptor Mu (Opiate Mu) (AID 2283290).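 Also: hits lower bound tracer signal versus DMSO meaning displacement of the ligand.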 The essentials:
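Cell-free radioligand binding to membranes from CHO cells expressing the receptor; bound tracer measured by filter-based scintillation counting 2.5 hours after dosing. Loss of signal versus DMSO baseline reflects displacement; primary screen at 25 uM in duplicate, actives followed up in concentration series.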

Assay [5] has as its system rabbit Platelet Activating Factor Receptor (PAF), gene 100354046. Nature of the assay: NVS_GPCR_rabPAF: NovaScreen (NVS) G Protein-Coupled Receptor Assay for rabbit Platelet Activating Factor Receptor (PAF) (AID 2283287). The essentials: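 Rabbit platelet membrane preparation; radioligand displacement read by filter-based scintillation counting 1 h after dosing, loss of signal versus DMSO. Primary screen in duplicate at 25 uM, actives followed up in concentration series.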

In assay [6] the target is rat Adrenergic Receptor, Alpha 2 (Adra2), Non-selective Binding, Adra2a (gene 25083) (UniProt P22909). Nature of the assay: NVS_GPCR_rAdra2_NonSelective: NovaScreen (NVS) G Protein-Coupled Receptor Assay for rat Adrenergic Receptor, Alpha 2 (Adra2), Non-selective Binding (AID 2283299). An outline of the steps:
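Rat cortical membranes, radioligand competitive displacement read by filter-based scintillation counting 1.25 hours after dosing. Primary screen in duplicate at 25 uM; actives followed up in concentration series.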

In assay [7] the target is rat Histamine Receptor (H3), Hrh3 (gene 85268) (UniProt Q9QYN8). Briefly: NVS_GPCR_rH3: NovaScreen (NVS) G Protein-Coupled Receptor Assay for rat Histamine Receptor (H3) (AID 2283303). The essentials: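 Rat forebrain membranes incubated 1 h with compound; radioligand displacement measured by filter-based scintillation counting. Single-concentration duplicates at 25 µM, then concentration-response up to 50 µM, relative to DMSO.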
rat Histamine Receptor (H3), Hrh3 (gene 85268), sequence (Q9QYN8 whole entry, looked up): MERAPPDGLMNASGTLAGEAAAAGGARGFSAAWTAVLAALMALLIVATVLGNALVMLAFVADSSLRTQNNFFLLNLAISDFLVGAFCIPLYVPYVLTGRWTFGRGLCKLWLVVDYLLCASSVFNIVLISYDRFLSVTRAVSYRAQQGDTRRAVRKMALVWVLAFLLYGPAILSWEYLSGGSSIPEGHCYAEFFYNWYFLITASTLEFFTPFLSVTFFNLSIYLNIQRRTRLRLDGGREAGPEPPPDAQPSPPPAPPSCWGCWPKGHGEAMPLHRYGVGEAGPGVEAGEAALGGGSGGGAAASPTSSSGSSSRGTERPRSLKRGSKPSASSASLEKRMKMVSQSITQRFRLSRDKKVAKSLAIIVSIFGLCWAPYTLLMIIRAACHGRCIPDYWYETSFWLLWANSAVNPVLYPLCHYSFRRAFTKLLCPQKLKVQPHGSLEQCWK

The target of assay [8] is human Opioid Receptor Delta 1 (Opiate D1), OPRD1 (gene 4985) (UniProt P41143). Nature of the assay: NVS_GPCR_hOpiate_D1: NovaScreen (NVS) G Protein-Coupled Receptor Assay for human Opioid Receptor Delta 1 (Opiate D1) (AID 2283280). An outline of the steps:
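Radioligand displacement on membranes from CHO cells expressing the receptor, read by filter scintillation counting 1 h after dosing. Duplicate single-point screen at 25 uM, then concentration series for actives; loss of signal versus DMSO.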

The target of assay [9] is human Orphanin, Opioid Related Nociceptin Receptor 1 (ORL1), OPRL1 (gene 4987) (UniProt P41146). Nature of the assay: NVS_GPCR_hORL1: NovaScreen (NVS) G Protein-Coupled Receptor Assay for human Orphanin, Opioid Related Nociceptin Receptor 1 (ORL1) (AID 2283283). The essentials: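 Filter-based radioligand displacement with receptor extracted from HEK293 cells, read 1 hour after dosing by scintillation counting. Duplicate single-point screen at 25 uM; qualifying chemicals then run in concentration-response to 50 uM, analysed relative to DMSO.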
human Orphanin, Opioid Related Nociceptin Receptor 1 (ORL1), OPRL1 (gene 4987), sequence (P41146 whole entry, looked up): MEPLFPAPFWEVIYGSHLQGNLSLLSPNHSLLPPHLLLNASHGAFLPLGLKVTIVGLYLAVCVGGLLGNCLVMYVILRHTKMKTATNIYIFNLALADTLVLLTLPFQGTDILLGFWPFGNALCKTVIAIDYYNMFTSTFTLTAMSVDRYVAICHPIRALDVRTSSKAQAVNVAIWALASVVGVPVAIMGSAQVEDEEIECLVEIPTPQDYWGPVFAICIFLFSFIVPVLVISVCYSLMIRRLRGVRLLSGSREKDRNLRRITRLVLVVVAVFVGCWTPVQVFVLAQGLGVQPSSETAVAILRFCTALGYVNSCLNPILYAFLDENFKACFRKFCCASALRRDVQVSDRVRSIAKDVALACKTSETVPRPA

The subject of assay [10] is 5-hydroxytryptamine receptor 2C (pig). Briefly: NVS_GPCR_p5HT2C: NovaScreen (NVS) G Protein-Coupled Receptor Assay for pig Serotonin, 5-Hydroxytryptamine Receptor 2C (5HT2C) (AID 2283288). The essentials: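 Pig choroid plexus membranes; radioligand competitive binding, filter-based scintillation counting, read 1 h after dosing. Primary screen in duplicate at 25 uM; actives then run as concentration series; loss of signal versus DMSO baseline.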

Assay [11] has as its system rat Adrenergic, Alpha 1B Receptor (Adra1B), gene 24173. Briefly: NVS_GPCR_rAdra1B: NovaScreen (NVS) G Protein-Coupled Receptor Assay for rat Adrenergic, Alpha 1B Receptor (Adra1B) (AID 2283297). The essentials:
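Rat liver membranes, radioligand displacement with filter-based scintillation detection, 1 h incubation. Primary screen in duplicate at 25 uM; actives retested in concentration series; activity relative to DMSO.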

For assay [12], the target named is mouse Cholecystokinin, CCK1 Receptor (CCKA), Cckar (gene 12425) (UniProt O08786). Briefly: NVS_GPCR_mCCKAPeripheral: NovaScreen (NVS) G Protein-Coupled Receptor Assay for mouse Cholecystokinin, CCK1 Receptor (CCKA) (AID 2283285). The essentials:
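Radioligand competitive displacement on mouse pancreatic membranes, 2 h incubation; filter-based scintillation counting, loss of signal versus DMSO. Single-concentration screen at 25 uM in duplicate, actives retested in concentration-response up to 50 uM.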

The target of assay [13] is rat Adrenergic, Alpha 1, Non-selective Receptor (Adra1), Adra1a (gene 29412) (UniProt P43140). Nature of the assay: NVS_GPCR_rAdra1_NonSelective: NovaScreen (NVS) G Protein-Coupled Receptor Assay for rat Adrenergic, Alpha 1, Non-selective Receptor (Adra1) (AID 2283289). The essentials:
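Rat forebrain membranes; radioligand displacement read by filter-based scintillation counting 1 h after dosing. Primary screen in duplicate at 25 uM; hits (e.g. ≥30% inhibition) rerun as concentration–response to 50 uM max. Fitted versus DMSO.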

Assay [14] addresses rat Adrenergic, Alpha 1A Receptor (Adra1A), Adra1a (gene 29412) (UniProt P43140). Briefly: NVS_GPCR_rAdra1A: NovaScreen (NVS) G Protein-Coupled Receptor Assay for rat Adrenergic, Alpha 1A Receptor (Adra1A) (AID 2283296). An outline of the steps: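 Rat cortical membranes pretreated with chlorethyl clonidine; competitive radioligand displacement, 1 h. Filter-based scintillation counting. Primary screen in duplicate at 25 uM, actives followed in concentration series.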

The target of assay [15] is rat Serotonin, 5-Hydroxytryptamine Receptor 1 (5HT1), Non-Selective Binding, Htr1a (gene 24473) (UniProt P19327). Briefly: NVS_GPCR_r5HT1_NonSelective: NovaScreen (NVS) G Protein-Coupled Receptor Assay for rat Serotonin, 5-Hydroxytryptamine Receptor 1 (5HT1), Non-Selective Binding (AID 2283286). The essentials: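 Rat cortical membranes, radioligand displacement, 1 h incubation, read by filter scintillation. Primary screen in duplicate at 25 uM. Hits (e.g. ≥30% inhibition) went to concentration-response up to 50 uM, fitted as loss of binding versus DMSO.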
rat Serotonin, 5-Hydroxytryptamine Receptor 1 (5HT1), Non-Selective Binding, Htr1a (gene 24473), sequence (P19327 whole entry, looked up): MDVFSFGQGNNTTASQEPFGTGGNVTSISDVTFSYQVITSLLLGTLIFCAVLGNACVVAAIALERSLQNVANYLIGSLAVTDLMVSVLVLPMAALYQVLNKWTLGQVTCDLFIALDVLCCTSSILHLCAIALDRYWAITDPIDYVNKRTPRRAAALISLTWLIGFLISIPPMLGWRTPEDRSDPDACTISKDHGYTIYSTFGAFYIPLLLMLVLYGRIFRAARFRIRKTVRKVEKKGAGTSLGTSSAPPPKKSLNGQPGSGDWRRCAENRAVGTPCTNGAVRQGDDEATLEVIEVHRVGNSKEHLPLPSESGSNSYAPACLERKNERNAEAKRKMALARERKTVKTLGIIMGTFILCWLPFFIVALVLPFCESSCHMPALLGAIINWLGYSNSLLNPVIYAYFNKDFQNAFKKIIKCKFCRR

The target in assay [16] is rat Gamma-Aminobutyric Acid Type B Receptor (GABBR), Gabbr1 (gene 81657) (UniProt Q9Z0U4). Briefly: NVS_GPCR_rGABBR: NovaScreen (NVS) G Protein-Coupled Receptor Assay for rat Gamma-Aminobutyric Acid Type B Receptor (GABBR) (AID 2283301). The essentials:
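Radioligand displacement on rat cortical membranes, 1 h, filter-based scintillation counting. Primary screen at 25 uM in duplicate; compounds passing threshold re-tested in concentration-response up to 50 uM; loss of binding fitted against DMSO.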

The target in assay [17] is rat Adrenergic Receptor, Beta (Adrb), Non-selective Binding, Adrb1 (gene 24925) (UniProt P18090). Briefly: NVS_GPCR_rAdrb_NonSelective: NovaScreen (NVS) G Protein-Coupled Receptor Assay for rat Adrenergic Receptor, Beta (Adrb), Non-selective Binding (AID 2283298). The essentials:
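Non-selective beta-adrenergic radioligand binding in rat cortical membranes, 1 h incubation, filter-based scintillation read-out. Primary screen 25 uM in duplicate; hits retested in concentration-response up to 50 uM, DMSO baseline.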

Assay [18] deals with rat Serotonin, 5-Hydroxytryptamine Receptor (5HT), Non-Selective Binding, Htr1a (gene 24473) (UniProt P19327). Nature of the assay: NVS_GPCR_r5HT_NonSelective: NovaScreen (NVS) G Protein-Coupled Receptor Assay for rat Serotonin, 5-Hydroxytryptamine Receptor (5HT), Non-Selective Binding (AID 2283295). The essentials:
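Radioligand displacement on rat cortical membranes, 1 h incubation, filter-based scintillation counting. Primary duplicates at 25 uM, actives retested in concentration series; loss of signal fitted against DMSO as baseline.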

The term AC50 denotes the concentration giving half of the maximal activity seen.

Results filed as inconclusive are left out. Active and inactive are the calls of the source. The calls were made as follows: active = hit-call score of the fitted dose curve at least 0.9, where 1 is the maximum; inconclusive = response in the unintended direction; inactive = score below 0.9.

human Thromboxane A2 Receptor (TXA2), TBXA2R (gene 6915), sequence (P21731 whole entry, looked up): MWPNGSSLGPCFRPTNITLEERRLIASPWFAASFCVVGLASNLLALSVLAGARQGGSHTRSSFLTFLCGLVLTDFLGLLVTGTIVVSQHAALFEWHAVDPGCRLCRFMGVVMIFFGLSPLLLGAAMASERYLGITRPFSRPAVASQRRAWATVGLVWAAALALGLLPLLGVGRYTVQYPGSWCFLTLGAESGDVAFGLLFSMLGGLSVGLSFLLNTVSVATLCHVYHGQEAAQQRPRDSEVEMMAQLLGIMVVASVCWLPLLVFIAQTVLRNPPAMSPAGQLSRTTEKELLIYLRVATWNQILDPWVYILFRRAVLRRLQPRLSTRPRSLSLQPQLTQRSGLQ
human Opioid Receptor Mu (Opiate Mu), OPRM1 (gene 4988), sequence (P35372 whole entry, looked up): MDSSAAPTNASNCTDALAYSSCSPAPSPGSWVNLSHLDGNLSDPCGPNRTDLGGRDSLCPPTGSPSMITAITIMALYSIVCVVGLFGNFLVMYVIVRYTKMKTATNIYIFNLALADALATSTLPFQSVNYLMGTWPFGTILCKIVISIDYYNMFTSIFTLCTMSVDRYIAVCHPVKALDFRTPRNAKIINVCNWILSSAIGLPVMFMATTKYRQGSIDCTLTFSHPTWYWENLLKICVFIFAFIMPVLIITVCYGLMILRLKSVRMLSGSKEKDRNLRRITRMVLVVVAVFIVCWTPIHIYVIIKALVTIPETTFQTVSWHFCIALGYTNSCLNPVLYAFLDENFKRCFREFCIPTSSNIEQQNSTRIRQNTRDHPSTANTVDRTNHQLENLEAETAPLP
rat Adrenergic Receptor, Beta (Adrb), Non-selective Binding, Adrb1 (gene 24925), sequence (P18090 whole entry, looked up): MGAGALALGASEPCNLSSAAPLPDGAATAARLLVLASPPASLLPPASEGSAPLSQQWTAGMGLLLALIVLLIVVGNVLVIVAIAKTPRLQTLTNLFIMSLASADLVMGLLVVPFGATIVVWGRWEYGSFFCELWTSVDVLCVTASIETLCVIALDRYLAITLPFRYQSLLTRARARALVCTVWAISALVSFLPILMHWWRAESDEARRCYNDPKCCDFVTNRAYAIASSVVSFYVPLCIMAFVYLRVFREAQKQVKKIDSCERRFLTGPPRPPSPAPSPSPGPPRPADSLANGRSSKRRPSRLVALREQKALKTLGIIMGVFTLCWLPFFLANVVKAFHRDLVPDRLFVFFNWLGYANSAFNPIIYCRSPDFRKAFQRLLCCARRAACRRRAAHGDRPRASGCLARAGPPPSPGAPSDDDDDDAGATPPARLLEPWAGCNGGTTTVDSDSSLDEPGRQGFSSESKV
human Opioid Receptor Delta 1 (Opiate D1), OPRD1 (gene 4985), sequence (P41143 whole entry, looked up): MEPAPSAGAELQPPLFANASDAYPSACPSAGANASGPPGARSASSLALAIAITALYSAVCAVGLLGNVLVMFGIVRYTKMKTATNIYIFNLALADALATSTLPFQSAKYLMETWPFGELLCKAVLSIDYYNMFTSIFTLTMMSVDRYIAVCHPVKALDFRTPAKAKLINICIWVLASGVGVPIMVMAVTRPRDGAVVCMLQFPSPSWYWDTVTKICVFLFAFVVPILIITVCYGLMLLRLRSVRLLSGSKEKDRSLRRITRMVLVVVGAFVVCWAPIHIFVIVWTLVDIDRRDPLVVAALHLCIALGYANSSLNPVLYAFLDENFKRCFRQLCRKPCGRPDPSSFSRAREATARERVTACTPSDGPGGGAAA
rat Adrenergic Receptor, Alpha 2 (Adra2), Non-selective Binding, Adra2a (gene 25083), sequence (P22909 whole entry, looked up): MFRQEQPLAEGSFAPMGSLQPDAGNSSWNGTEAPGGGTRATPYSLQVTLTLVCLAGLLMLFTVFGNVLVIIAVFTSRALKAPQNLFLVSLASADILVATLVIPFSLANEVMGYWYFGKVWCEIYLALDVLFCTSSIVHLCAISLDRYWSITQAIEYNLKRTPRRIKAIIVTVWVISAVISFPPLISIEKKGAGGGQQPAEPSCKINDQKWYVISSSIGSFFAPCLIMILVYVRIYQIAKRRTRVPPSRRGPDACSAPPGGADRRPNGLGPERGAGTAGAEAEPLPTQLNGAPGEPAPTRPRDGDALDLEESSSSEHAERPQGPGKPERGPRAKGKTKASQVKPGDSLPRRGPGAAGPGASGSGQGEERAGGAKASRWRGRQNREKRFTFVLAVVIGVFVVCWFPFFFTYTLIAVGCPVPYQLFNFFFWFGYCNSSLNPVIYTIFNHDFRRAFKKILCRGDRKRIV
rat Serotonin, 5-Hydroxytryptamine Receptor (5HT), Non-Selective Binding, Htr1a (gene 24473), sequence (P19327 whole entry, looked up): as the sequence (P19327 whole entry, looked up) above
rat Adrenergic, Alpha 1, Non-selective Receptor (Adra1), Adra1a (gene 29412), sequence (P43140 whole entry, looked up): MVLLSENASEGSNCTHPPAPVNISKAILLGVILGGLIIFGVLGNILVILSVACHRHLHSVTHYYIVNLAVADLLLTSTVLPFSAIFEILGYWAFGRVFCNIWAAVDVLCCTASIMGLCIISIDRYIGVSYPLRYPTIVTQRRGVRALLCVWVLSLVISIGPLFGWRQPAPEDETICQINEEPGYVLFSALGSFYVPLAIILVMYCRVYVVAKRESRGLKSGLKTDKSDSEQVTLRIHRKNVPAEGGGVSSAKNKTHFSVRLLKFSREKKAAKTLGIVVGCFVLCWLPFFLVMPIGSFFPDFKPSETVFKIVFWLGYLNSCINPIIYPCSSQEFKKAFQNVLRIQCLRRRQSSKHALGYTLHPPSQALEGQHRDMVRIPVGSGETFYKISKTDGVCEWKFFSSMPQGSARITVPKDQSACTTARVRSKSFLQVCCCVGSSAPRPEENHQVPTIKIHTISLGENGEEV

Regarding `O=C(O)c1cccc(C[C@@H]2COc3ccc(OCc4nc5cc(F)ccc5s4)cc3[C@@H]2O)c1`, in assay [1], the result was inactive.
Regarding `CNC(C)=O`, the result in assay [2] was inactive.
`Cc1cccc(O)c1C`: in assay [3], the compound was classed as inactive.
In the case of `CCCCCCCC/C=C\CCCCCCCC(=O)OC[C@@H](O)[C@H]1OC[C@H](O)[C@H]1O`, in assay [3], the AC50 was 25 µM (active). For the same compound, the compound was called inactive in [4].
With `Cc1nccn1-c1ccc(Sc2cccc(C3(C(N)=O)CCOCC3)c2)cc1`, the AC50 is 15.8 µM (active) in assay [5], 11.1 µM (active) in assay [6] and 25 µM (active) in assay [7]. The result in assay [1] was inactive.
For `C=CCc1cc(S(=O)(=O)c2ccc(O)c(CC=C)c2)ccc1O`, the AC50 was 15.5 µM (active) in assay [8]; 6.66 µM (active) in [3]; 20 µM (active) in assay [5]; 7.68 µM (active) in assay [10]; 4.83 µM (active) in [4]; 10 µM (active) in assay [1]. Besides, the result in assay [9] and in assay [11] was inactive.
As for `CC(C)C(=O)Nc1ccc([N+](=O)[O-])c(C(F)(F)F)c1`, the results for the AC50 in assay [3] and in assay [1] were 4.96 µM (active) and 6.71 µM (active), respectively. Also, the compound was classed as inactive in assay [12] and in assay [10].
Regarding `CCc1ccc(O)c(C(C)(C)C)c1`, the compound was classed as inactive in [13] and in [14].
Consider `O=C(O)c1ccc2c(c1)nc(C(=O)NC1CCN(C3CC3)CC1)n2Cc1cc(-c2ccc(Cl)s2)on1`, for which the call in assay [8] and in [15] was inactive. Further, the AC50 in assay [6] was 3.26 µM (active).
On to `CCCCOC(=O)c1ccccc1`, for which the compound was called inactive in assay [3] and in assay [1].
On to `CCCC(CCC)C(=O)O`, for which the call in assay [16] was inactive.
As for `OCCOCCOCCO`, the compound was classed as inactive in assay [9] and in assay [17].
As for `O=S(=O)(O)c1ccc(N=Nc2c(O)ccc3cc(S(=O)(=O)O)ccc23)cc1`, the AC50 in assay [15] is 12.4 µM (active); in [1] it was 35.6 µM (active). In addition, the outcome in assay [13] was inactive.
With `CC[C@H](C)C(=O)O[C@H]1C[C@H](O)C=C2C=C[C@H](C)[C@H](CC[C@@H](O)C[C@@H](O)CC(=O)O)[C@H]21`, in [3], the call was inactive.
In the case of `Cc1ncc([C@@H](CCCCCCc2ccc3c(n2)NCCC3)CC(=O)O)cn1`, the outcome in [8] and in [18] was inactive.
Regarding `O=c1[nH]cnc2c1ncn2[C@H]1CC[C@@H](CO)O1`, the call in assay [18] and in assay [16] was inactive.
In the case of `CCCCCCCCN(C)C`, the compound was called inactive in assay [6].
As for `Cc1ccc(S(=O)(=O)NC(=O)NN2CCCCCC2)cc1`, in [1], the compound was classed as inactive.
On to `NC(=O)NN=Cc1ccc([N+](=O)[O-])o1`, for which the call in assay [17] was inactive.
For the compound `CCCCCCCC1CCC(=O)O1` (stereo unspecified), the compound was classed as inactive in assay [15], in assay [14] and in assay [17].
Take `C[C@@H](Oc1ccc(CNC(=O)c2cccnc2Oc2ccc3c(c2)OCO3)c(F)c1)C(=O)O`: the call in assay [1] was inactive.
As to `CCN(CC)C(=S)SSC(=S)N(CC)CC`, the AC50 in [9] is 14 µM (active); in [1], 19 µM (active); in assay [7], 16.2 µM (active). Moreover, the compound was classed as inactive in [4] and in assay [11].

(Values after PubChem BioAssay (EPA / NIEHS).)
